Among the data in PubChem BioAssay (NCI) are growth values, retold here.

Test systems include EKVX NSCLC; SN12C renal; UO-31 renal; TK-10 renal; CAKI-1 renal; A498 renal; CCRF-CEM leukemia; MOLT-4 leukemia; SR leukemia; RPMI-8226 leukemia; OVCAR-4 ovarian; SK-OV-3 ovarian; OVCAR-3 ovarian; HS 578T breast; NCI/ADR-RES ovarian; ACHN renal; OVCAR-8 ovarian; OVCAR-5 ovarian; IGROV1 ovarian.
Assay in all cases: NCI-60 one-dose screen, 48 h (100 = growth as untreated, 0 = no growth, -100 = all killed)
What all share (conditions): 10 µM unless noted

Each structure is given as a SMILES string. The panel holds about 83,000 compounds, 20% with a hit somewhere; the sample as a whole holds those more often.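 Percent growth is the endpoint: 0 to 100 indicates growth inhibition (40 means 60% inhibition), 0 means no net growth, and negative values indicate cell death.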 A number with no mark means an inactive call. Calls of active or inactive are those of the source. How the source made its calls: active means growth percent below 10; inactive means the rest.

With `O=C(COc1ccc(/C=C2\Cc3ccccc3C2=O)cc1)c1ccc(Cl)cc1`, the growth is 101% with EKVX NSCLC; 98.9% in the assay on SN12C renal; -7.83% (active) in the assay on UO-31 renal; 133% with TK-10 renal; 78.2% in the assay on CAKI-1 renal; 108% in the assay with A498 renal. Besides, the growth with CCRF-CEM leukemia is 95.2%; in the assay on MOLT-4 leukemia, 95.9%; in the assay on SR leukemia, 117%; in the assay with RPMI-8226 leukemia, 90.3%; in the assay with OVCAR-4 ovarian it was 112%; with SK-OV-3 ovarian, 112%. In addition, the growth was 128% with OVCAR-3 ovarian, 105% in the assay with HS 578T breast and 92.6% with NCI/ADR-RES ovarian.

Take `CN1CCN(CCCCCN=c2cc3c(=O)n(CCCCCN4CCN(C)CC4)c(=O)c4c(NCCCCCN5CCN(C)CC5)cc5c(O)n(CCCCCN6CCN(C)CC6)c(=O)c2c5c4-3)CC1`: the growth in the assay on EKVX NSCLC was -11.4% (active); in the assay on SN12C renal it was 5.16% (active); with UO-31 renal, 115%; with ACHN renal, 88.5%; in the assay on CAKI-1 renal, 102%; with A498 renal, 95.6%. Also, the growth in the assay with CCRF-CEM leukemia is 13.9%; in the assay on MOLT-4 leukemia it was 25.2%; in the assay on SR leukemia, 1.43% (active); in the assay on OVCAR-8 ovarian it was 12.6%; in the assay with OVCAR-5 ovarian, -9.79% (active); with SK-OV-3 ovarian it was -29.6% (active). Besides, the growth with IGROV1 ovarian is -0.0469% (active); in the assay with OVCAR-3 ovarian it was 3.82% (active); with HS 578T breast, -2.4% (active); in the assay with NCI/ADR-RES ovarian, 110%.

As for `COc1cc(C2CC(C3C(=O)N(C)C(=O)N(C)C3=O)=NN2c2cc(Cl)cc(Cl)c2)cc(OC)c1OC` (stereo unspecified), the growth in the assay with EKVX NSCLC was 93.8%; in the assay with SN12C renal, 93.6%; with UO-31 renal, 83.2%; in the assay on TK-10 renal, 94.1%; with ACHN renal, 96.3%; in the assay on A498 renal, 88.5%. The growth was 88.3% in the assay on CCRF-CEM leukemia; 88.9% with MOLT-4 leukemia; 94.5% in the assay on SR leukemia; 85.7% in the assay on RPMI-8226 leukemia; 96.7% in the assay with OVCAR-8 ovarian; 96% in the assay on OVCAR-4 ovarian. The growth was 95.6% in the assay with SK-OV-3 ovarian, 97.2% in the assay on OVCAR-3 ovarian and 87.2% in the assay on NCI/ADR-RES ovarian.

Turning to `COc1cc(C(=O)/C=C/c2cccc(Nc3ccnc4cc(Cl)ccc34)c2)cc(OC)c1OC`, the growth in the assay on EKVX NSCLC was 16.8%; with SN12C renal, -1.72% (active); in the assay on UO-31 renal it was -87.9% (active); with TK-10 renal, -39.5% (active); in the assay on ACHN renal, -68.7% (active); in the assay on A498 renal it was 78.6%. Besides, the growth with CCRF-CEM leukemia was 2.7% (active); in the assay on MOLT-4 leukemia it was -6.64% (active); in the assay with SR leukemia, -18.7% (active); in the assay with RPMI-8226 leukemia it was -15.9% (active); in the assay on OVCAR-8 ovarian, -41% (active); in the assay on OVCAR-5 ovarian, -35.8% (active). Moreover, the growth in the assay on OVCAR-4 ovarian is -39.5% (active); in the assay with SK-OV-3 ovarian, 20.3%; in the assay with IGROV1 ovarian it was -54% (active); in the assay with OVCAR-3 ovarian, -51.4% (active); with NCI/ADR-RES ovarian, 12.2%.

As for `COc1ccc(C2=NN(C=O)C(c3cccc(Nc4ccnc5cc(Cl)ccc45)c3)C2)cc1` (stereo unspecified), the growth is 36.1% with EKVX NSCLC; 36.1% in the assay on SN12C renal; 31.2% in the assay on UO-31 renal; 37.1% with TK-10 renal; 35.9% in the assay with ACHN renal; 27.4% with A498 renal. Further, the growth is 17.1% in the assay with CCRF-CEM leukemia; 9.88% (active) in the assay with MOLT-4 leukemia; 12.6% in the assay on SR leukemia; 23.2% in the assay on RPMI-8226 leukemia; 17% with OVCAR-8 ovarian; 51.5% in the assay on OVCAR-5 ovarian. Also, the growth in the assay on OVCAR-4 ovarian is 40.1%; in the assay on SK-OV-3 ovarian, 20.6%; in the assay with IGROV1 ovarian, 44.1%; with NCI/ADR-RES ovarian, 10.8%.

With `COc1cc(C2CC(C3C(=O)N(C)C(=O)N(C)C3=O)=NN2C=O)cc(OC)c1OC` (stereo unspecified), the growth in the assay on EKVX NSCLC was 100%; in the assay with SN12C renal, 94%; in the assay with UO-31 renal, 101%; in the assay on TK-10 renal it was 87.4%; with ACHN renal, 105%; in the assay with A498 renal, 95.1%. For the same molecule, the growth was 82.8% in the assay with CCRF-CEM leukemia; 92.7% with MOLT-4 leukemia; 105% in the assay with SR leukemia; 99.7% in the assay with RPMI-8226 leukemia; 93.9% in the assay with OVCAR-8 ovarian; 107% in the assay on OVCAR-5 ovarian. In addition, the growth with OVCAR-4 ovarian was 107%; in the assay on SK-OV-3 ovarian, 76.4%; in the assay with IGROV1 ovarian it was 110%; with OVCAR-3 ovarian, 107%; in the assay with NCI/ADR-RES ovarian, 99.8%.

Turning to `C=C1CC[C@@H]2[C@](C)(COC(C)=O)[C@H](OC(C)=O)CC[C@@]2(C)[C@@H]1CC(NCc1ccccc1)C1=CCOC1=O` (stereo partly specified), the growth is 53.9% with EKVX NSCLC; 58.2% with SN12C renal; 29.1% in the assay with UO-31 renal; 46.4% in the assay with ACHN renal; 49.6% with CAKI-1 renal; 56.2% in the assay with A498 renal. Besides, the growth was 20.9% in the assay on CCRF-CEM leukemia; -3.86% (active) with MOLT-4 leukemia; 20.9% in the assay on SR leukemia; 3.18% (active) in the assay on RPMI-8226 leukemia; 28.2% in the assay with OVCAR-8 ovarian; 102% in the assay on OVCAR-5 ovarian. Moreover, the growth in the assay on OVCAR-4 ovarian is 35.9%; in the assay with SK-OV-3 ovarian it was 79.2%; in the assay with OVCAR-3 ovarian, 31.8%; in the assay with HS 578T breast, 86.4%.

As to `O=C(CNC(=O)c1cccc2ccccc12)Nc1ccccc1Oc1ccc(O)cc1`, the growth in the assay with EKVX NSCLC was 52.4% [5 µM]; in the assay on SN12C renal, 55% [5 µM]; in the assay with UO-31 renal, 45.2% [5 µM]; in the assay with TK-10 renal it was 43.6% [5 µM]; in the assay with ACHN renal, 43.8% [5 µM]; with A498 renal, 17.6% [5 µM]. The growth is 22.4% [5 µM] in the assay with CCRF-CEM leukemia; 19.6% [5 µM] in the assay with MOLT-4 leukemia; 30.4% [5 µM] in the assay on SR leukemia; 24.2% [5 µM] in the assay with RPMI-8226 leukemia; 28.4% [5 µM] in the assay with OVCAR-8 ovarian; 40.3% [5 µM] with OVCAR-5 ovarian. The growth in the assay on OVCAR-4 ovarian is 70.4% [5 µM]; in the assay with SK-OV-3 ovarian, 28.9% [5 µM]; in the assay with IGROV1 ovarian, 38% [5 µM]; in the assay with OVCAR-3 ovarian, -6.31% [5 µM] (active); in the assay on NCI/ADR-RES ovarian it was 23.5% [5 µM].

Regarding `COc1cc(-c2nnc(-c3nc(-c4cc(OC)c(OC)c(OC)c4)n4ccccc34)o2)ccc1N`, the growth with EKVX NSCLC is 8.84% (active); in the assay with SN12C renal, 50.4%; in the assay on UO-31 renal it was 38.6%; in the assay with ACHN renal, 62.2%; in the assay on CAKI-1 renal it was 59.3%; in the assay on A498 renal it was 98.8%. Moreover, the growth in the assay on CCRF-CEM leukemia is 43%; in the assay on MOLT-4 leukemia, 64.6%; with SR leukemia, 69.6%; in the assay with RPMI-8226 leukemia it was 39.6%; with OVCAR-8 ovarian it was 50.8%; in the assay with OVCAR-5 ovarian, 106%. Also, the growth with OVCAR-4 ovarian is 76.5%; in the assay with SK-OV-3 ovarian it was 96%; in the assay with OVCAR-3 ovarian it was 77.6%; with HS 578T breast, 44.2%; in the assay on NCI/ADR-RES ovarian it was 61.3%.
